The list is not random: actives were taken first. Their share in the collection is about 5.8%.
uPA generation: qHTS for Inhibitors of Cell Surface uPA Generation | cell surface uPA generation assay, qHTS | Potency, µM (titrated, usually from 38.3 µM), most hits filed as inhibitors | 330,000 compounds, 0.31% hits; active = well fitted inhibition curve with a large enough effect; inconclusive = small, poorly fitted or top-dose-only effect; inactive = no such curve, though single readings can be large or run the other way; tested in mouse RAW 264.7 cells; also: nearly all actives have a fitted effect of over 55% in size
TRPV1 potentiator: HTS Assay for Compounds that Act as Potentiators of the Vanilloid Receptor 1; 320,000 compounds, 0.02% hits; potentiation, % at 8.33 µM; TRPV1-expressing cells, Fluo-8 calcium influx, capsaicin EC20 potentiation; Transient receptor potential cation channel subfamily V member 1 (Homo sapiens), Q8NER1; in the data active = potentiation above about 80%; inconclusive = between about 30% and that limit
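Cells expressing TRPV1 were dye-loaded with Fluo-8 and read kinetically: 10 s baseline, 3 min after compound (agonist portion), then 2 min after EC20 capsaicin (allosteric enhancer portion). Calcium-bound dye fluorescence at 480/520 nm.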
RORg inh: qHTS for inhibitors of ROR gamma transcriptional activity. Drosophila S2 Gal4-RORgamma UAS-luciferase reporter, 20 h. Potency, µM (highest dose often 53.6 µM), most hits filed as inhibitors. 310,000 compounds, 5.4% hits. AID 2551, 2010; also: nearly all actives have a fitted effect of over 60% in size
Target sequence (P51450 whole entry, looked up, the tested form may be a part): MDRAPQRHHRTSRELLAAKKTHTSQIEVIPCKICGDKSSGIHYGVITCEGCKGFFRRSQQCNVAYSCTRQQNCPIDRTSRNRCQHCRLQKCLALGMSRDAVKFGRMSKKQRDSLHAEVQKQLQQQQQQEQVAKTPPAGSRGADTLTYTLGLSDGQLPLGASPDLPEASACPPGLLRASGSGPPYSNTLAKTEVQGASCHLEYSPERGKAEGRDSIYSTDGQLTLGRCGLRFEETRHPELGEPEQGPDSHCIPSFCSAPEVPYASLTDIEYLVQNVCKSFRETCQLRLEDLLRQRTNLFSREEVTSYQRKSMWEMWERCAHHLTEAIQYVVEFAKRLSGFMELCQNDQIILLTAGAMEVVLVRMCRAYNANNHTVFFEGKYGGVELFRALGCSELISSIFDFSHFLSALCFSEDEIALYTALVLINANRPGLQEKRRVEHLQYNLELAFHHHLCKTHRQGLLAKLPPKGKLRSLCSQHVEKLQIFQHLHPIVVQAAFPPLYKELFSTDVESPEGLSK
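Using a luciferase readout, inhibitors were identified by reduced reporter activity in Drosophila cells coexpressing a copper-inducible Gal4–ROR gamma fusion and UAS-driven Photinus luciferase, incubated 20 hr after 700 uM copper sulfate.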
Gal4-VP16 FLuc: VP16 counterscreen qHTS for inhibitors of ROR gamma transcriptional activity; Drosophila S2 Gal4-VP16 UAS-luciferase, luminescence, 20 h; Potency, µM (titrated, usually from 53.6 µM), actives largely listed as inhibitors; 310,000 compounds, 3.5% hits; AID 2546, 2010;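 also: Gal4-VP16 expression switched on by copper sulfate through the metallothionein promoter; nearly all actives have a fitted effect of over 50% in size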
TRPV1 ag: HTS Assay for Compounds that Act as Agonists of the Vanilloid Receptor 1 | Transient receptor potential cation channel subfamily V member 1 (Homo sapiens), Q8NER1 | TRPV1-expressing cells, Fluo-8 calcium influx, agonist mode | activation, % at 8.33 µM | 320,000 compounds, 0.19% hits | AID 540275, 2011; in the data active = activation above about 80%; inconclusive = between about 30% and that limit
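TRPV1-expressing cells were cultured overnight at 35.5C and loaded with Fluo-8 calcium dye for 40 to 90 min at room temperature. After a 10 s baseline, compound was added and calcium influx was read kinetically for 3 min (ex 480/em 520 nm).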
Each line names hits and unclear results; the compound was inactive in the other large screens. Unless noted, calls follow the shape of the dose curve; as a rule, active = well fitted curve in the direction sought with a large enough effect; inconclusive = small, poorly fitted or top-dose-only effect, or another doubt; inactive = no such curve, though single readings can be large; an effect the other way counts as inactive or inconclusive.

COc1ccc(CC(=O)NNc2ncnc3c2cnn3-c2ccc(C)cc2)cc1	Gal4-VP16 FLuc inconclusive
O=C(Nc1ccccc1)N1CCCN(c2ccc(C(F)(F)F)cc2[N+](=O)[O-])CC1	RORg inh inconclusive, Gal4-VP16 FLuc inconclusive, TRPV1 ag inconclusive
Nc1cccc(-c2nc3cc(S(=O)(=O)c4ccc5oc(-c6cccc(N)c6)nc5c4)ccc3o2)c1	RORg inh 4.5µM, Gal4-VP16 FLuc 5µM
CCn1c(=O)c(C(=O)NNC(=O)c2ccccc2F)c(O)c2ccccc21	RORg inh 7.9µM, Gal4-VP16 FLuc inconclusive
C/C(Cn1nnc([N+](=O)[O-])n1)=N\NC(=O)c1ccccc1O	RORg inh 5.6µM, Gal4-VP16 FLuc inconclusive, TRPV1 ag inconclusive
O=C(N/N=C/c1c[nH]c2ccccc12)c1cc(Br)ccc1O	RORg inh 5.6µM, Gal4-VP16 FLuc 7.9µM
O=C(O)CCCN1C(=O)/C(=C\c2ccco2)SC1=S	RORg inh 3.98µM, Gal4-VP16 FLuc 1.26µM
Cc1cc(-c2nnc(SCCC(=O)Nc3ccccc3)o2)no1	RORg inh 14.1µM, Gal4-VP16 FLuc inconclusive
C/C(=N\NC(=O)COc1ccc(C(C)(C)C)cc1)c1cc2ccccc2o1	RORg inh inconclusive, Gal4-VP16 FLuc inconclusive
CCOc1cccc(/C=N/NC(=S)Nc2ccccc2[N+](=O)[O-])c1O	uPA generation 6.31µM, RORg inh 5.01µM, Gal4-VP16 FLuc 11.2µM
Cc1cc(C(=O)N/N=C/c2c(C)nn(-c3ccccc3)c2Cl)n[nH]1	none
COc1cc(C(=O)Nc2cccc3ncccc23)cc(OC)c1OC	RORg inh 35µM
Cc1ccc(N2CCN(C(=O)c3ccccc3)CC2)c(C)c1	TRPV1 ag inconclusive
O=C(c1ccc(C(F)(F)F)cc1)N1CCN(S(=O)(=O)c2ccc3c(c2)OCCCO3)CC1	RORg inh 12.6µM
CCc1ccccc1NC(=O)CCC(=O)N1CCSc2ccccc21	none
Cc1ccc(Nc2cc(C)c3ccc(O)cc3n2)cc1C	Gal4-VP16 FLuc inconclusive
CC(=NNC(=S)Nc1ccccc1Cl)c1ccccn1	none (no result: TRPV1 potentiator, RORg inh, Gal4-VP16 FLuc, TRPV1 ag)
CCC1CCCCN1C(=O)COc1ccc(F)cc1 (stereo unspecified)	none
CCOc1cc(NC(=S)NCCOC)c(OCC)cc1NC(=O)c1cccs1	RORg inh 14µM, Gal4-VP16 FLuc inconclusive
O=C(NN=C1CCN(Cc2ccccc2)CC1)c1ccccc1	none
COc1ccc(Cl)cc1NC(=O)NCc1ccco1	none
Cc1ccc(NCc2ccc(O)c3ncccc23)cc1C	Gal4-VP16 FLuc inconclusive
C/C(=N\N=C(/N)SC1CC(=O)N(c2ccc(Cl)cc2)C1=O)c1cccs1 (stereo unspecified)	RORg inh 13µM, Gal4-VP16 FLuc inconclusive
CN1CCN(c2c(/C=N/O)c3ccccc3n2C)CC1	none
COC(=O)Cc1ccc(NC(=S)NCc2cccc(OC)c2)cc1	RORg inh 13µM, TRPV1 ag inconclusive
CC1(C)Cc2ccccc2-c2n[nH]c(=S)n21	RORg inh 2.82µM, Gal4-VP16 FLuc 0.891µM
CC(C)/C=C1\CC/C(=C\c2cccnc2)C1=O	RORg inh inconclusive
CCOc1cc(NC(=S)NC)c(OCC)cc1NC(=O)c1cccs1	RORg inh 8.9µM, Gal4-VP16 FLuc inconclusive
OCc1nc2ccccc2n1Cc1ccc(Cl)cc1	none
FC(F)Oc1ccccc1NC(=S)NCCc1ccccc1	none (no result: TRPV1 potentiator, RORg inh, Gal4-VP16 FLuc, TRPV1 ag)
Cc1cc(NC(=O)c2cc(-c3cccnc3)nc3c(C)c(C)ccc23)no1	RORg inh inconclusive
CC1=CC(C)(C)NC(=S)N1c1cccc2ccccc12	RORg inh inconclusive, Gal4-VP16 FLuc 5µM
COC(=O)c1cc(=O)n(-c2ccccc2)c(=Nc2ccccc2)s1	uPA generation 4.47µM, RORg inh inconclusive, Gal4-VP16 FLuc inconclusive
Cc1ccc2c(c1)N(CC(=O)NC1CCCCC1)C(=O)c1cccnc1O2	TRPV1 potentiator inconclusive
O=C(NC(=S)NNC(=O)[C@H]1C[C@@H]1c1ccccc1)c1cccc(F)c1	RORg inh 11.2µM, Gal4-VP16 FLuc inconclusive
Fc1cc(F)cc(NC(=S)Nc2ccccc2N2CCOCC2)c1	RORg inh 13µM
COc1cc(C)nc(N2CCC(C(=O)NCC3CCCO3)CC2)n1 (stereo unspecified)	none (no result: RORg inh, Gal4-VP16 FLuc)
COc1ccc(CCN(Cc2ccccn2)C(=S)Nc2ccccc2F)cc1OC	RORg inh 13µM
Cc1nn(CC(=O)NCCC2=CCCCC2)c(C)c1[N+](=O)[O-]	none (no result: RORg inh, Gal4-VP16 FLuc)
Fc1ccc(CCNC(=S)Nc2ccc(F)c(Cl)c2)cc1	RORg inh 7.1µM, Gal4-VP16 FLuc inconclusive (no result: uPA generation)
CCC(CC)c1nnc(NC(=O)C2COc3ccccc3O2)s1 (stereo unspecified)	RORg inh 10µM (no result: uPA generation)
COC(=O)c1cc(=O)n(Cc2ccc(OC)c(OC)c2)c(=Nc2ccc(F)cc2)s1	uPA generation 4.47µM, RORg inh inconclusive, Gal4-VP16 FLuc inconclusive
O=C(CCCc1ccccc1)c1ccc2c(c1)OCCO2	RORg inh 1.1µM, Gal4-VP16 FLuc 2.2µM
N[C@@H](C(=O)O)c1ccc(C(=O)O)cc1	none (no result: uPA generation, TRPV1 potentiator, TRPV1 ag)
O=C(Nc1ccc(Cl)cc1)N1CCOCC1	TRPV1 ag inconclusive
O=C(NCCc1ccc(Cl)cc1)Nc1ccc(F)cc1	TRPV1 ag inconclusive
C=C1C(=O)C=C2CN(C(=O)c3ccccc3)[C@@](Cc3ccc(OC)cc3)(C(=O)OC)[C@@H]12	RORg inh 4µM, Gal4-VP16 FLuc 0.71µM (no result: uPA generation, TRPV1 potentiator, TRPV1 ag)
Cc1ccccc1-c1ccc2ncnc(NCCN3CCOCC3)c2c1	RORg inh inconclusive (no result: uPA generation, TRPV1 potentiator, TRPV1 ag)
O=C(O)c1ccc(Cl)c(Cl)c1	none (no result: uPA generation, TRPV1 potentiator, TRPV1 ag)
CCCCC/C=C\C/C=C\C/C=C\CCCCC(=O)NCCCC(=O)O	none (no result: uPA generation, TRPV1 potentiator, TRPV1 ag)
COc1ccc(C(C)C)cc1S(=O)(=O)NCc1ccccn1	RORg inh 13µM (no result: uPA generation)
O=C(NN=Cc1c(O)ccc2ccccc12)C1CC1	none (no result: TRPV1 potentiator, RORg inh, Gal4-VP16 FLuc, TRPV1 ag)
Cc1nn2c(=O)cc(CSc3nc4ccccc4[nH]3)nc2s1	RORg inh 4µM
Cc1ccc(C(=O)C(C)N2C(=O)NC(C)(c3ccccc3)C2=O)cc1 (stereo unspecified)	none
O=C(CNC(=O)c1nc[nH]c1C(=O)NCC(=O)OCc1ccccc1)OCc1ccccc1	TRPV1 potentiator inconclusive, Gal4-VP16 FLuc inconclusive
S=C(Nc1ccccc1Cl)NC1CCC(NC(=S)Nc2ccccc2Cl)CC1 (stereo unspecified)	none
O=C(Nc1nccs1)c1cc([N+](=O)[O-])ccc1Cl	uPA generation inconclusive (no result: RORg inh, Gal4-VP16 FLuc)
Cc1nc(CN(C)C(=O)c2cc(COc3ccc4ncccc4c3)on2)cs1	RORg inh inconclusive, Gal4-VP16 FLuc 6.3µM
Cc1ccc(-c2n[nH]c(=S)n2/N=C/c2ccc(C)o2)cc1	RORg inh 5µM, Gal4-VP16 FLuc 3.5µM
